# High-throughput results (PubChem BioAssay)
# Rows were chosen to be rich in hits. Some 21% of all compounds tested hit in one or more screens of this group.
# ELG1 repair inh: ELG1-dependent DNA repair inhibition | HEK293T ELG1-luciferase reporter, luminescence, 16 h; DNA damage induced by 5-fluorouridine | Potency, µM (titrated, usually from 46.1 µM), inactives show at the highest dose activity change, negative = inhibition, usual class: inhibitors | 330,000 tested, 2.3% active | AID 504467; also: potency is read from the fitted curve at half-maximal effect; nearly all actives have a fitted effect of over 55% in size
#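 Step one: seed 2,000 cells per well. Step two: pin-transfer compound or DMSO alongside 5-fluorouridine. Step three: incubate 16 hr, 37 °C, 5% CO2. Step four: add ONE-Glo, wait 30 min, read luminescence.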
# RORg inh: inhibitors of mouse ROR gamma transcriptional activity; Potency, µM (series often up to 53.6 µM), inactives show at the highest dose activity change, negative = inhibition, actives largely listed as inhibitors; Drosophila S2 Gal4-RORgamma UAS-luciferase reporter, 20 h; 310,000 tested, 5.4% active; also: potency is read from the fitted curve at half-maximal effect; nearly all actives have a fitted effect of over 60% in size
# Target sequence (P51450 whole entry, looked up, the tested form may be a part): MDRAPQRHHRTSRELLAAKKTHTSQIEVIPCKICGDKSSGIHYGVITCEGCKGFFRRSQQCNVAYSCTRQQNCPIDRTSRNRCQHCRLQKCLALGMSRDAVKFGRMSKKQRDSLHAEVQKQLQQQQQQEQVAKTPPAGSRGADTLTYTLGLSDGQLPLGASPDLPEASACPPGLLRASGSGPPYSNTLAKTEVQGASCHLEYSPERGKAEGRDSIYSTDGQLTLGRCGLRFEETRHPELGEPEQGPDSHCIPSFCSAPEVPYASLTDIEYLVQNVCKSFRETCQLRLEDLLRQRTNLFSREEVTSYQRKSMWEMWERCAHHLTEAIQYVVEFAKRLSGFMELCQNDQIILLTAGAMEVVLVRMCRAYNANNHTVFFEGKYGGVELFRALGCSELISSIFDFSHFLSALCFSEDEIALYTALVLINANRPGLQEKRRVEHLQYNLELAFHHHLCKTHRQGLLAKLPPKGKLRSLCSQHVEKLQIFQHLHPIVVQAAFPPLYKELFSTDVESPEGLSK
#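 Drosophila Schneider cells stably carrying a metallothionein-driven Gal4 DBD–ROR gamma fusion and a UAS-Photinus luciferase reporter were exposed to compound for 1 hr, then induced with copper sulfate (700 uM final) for 20 hr at ambient temperature before luminescence reading.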
# Gal4-VP16 FLuc: counter-screen for ROR gamma inhibitors: Gal4-VP16 reporter; Potency, µM (titrated, usually from 53.6 µM), for the others: at the top dose activity, negative = inhibition, usual class: inhibitors; Drosophila S2 Gal4-VP16 UAS-luciferase, luminescence, 20 h; 310,000 tested, 3.5% active;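 also: Gal4-VP16 expression switched on by copper sulfate through the metallothionein promoter; potency is read from the fitted curve at half-maximal effect; nearly all actives have a fitted effect of over 50% in size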
# DT40 TDP1 no CPT: qHTS for Inhibitors of human tyrosyl-DNA phosphodiesterase 1 (TDP1): qHTS in cells in absence of CPT | DT40 Tdp1-/- hTDP1 cells, no CPT, ATP luminescence, 48 h | Potency, µM (highest dose often 46.2 µM), for the others: top-dose activity change, negative = growth inhibition, hits mostly inhibitors | 420,000 tested, 15% active | AID 686978, 2013; also: potency is read from the fitted curve at half-maximal effect; nearly all actives have a fitted effect of over 55% in size
#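 Chicken DT40 Tdp1-/- cells complemented with human TDP1, screened without camptothecin (DMSO vehicle only), 400 cells/well. Compounds pin-transferred, cells incubated at 37 °C for at least 48 hr. Growth read as ATP-dependent luminescence (CellTiter-Glo, 30 min at RT).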
# DT40 TDP1 CPT: DT40-hTDP1 cell growth loss with CPT. chicken DT40 Tdp1-/-;hTDP1 cells + 20 nM CPT, ATP luminescence, 48 h. Potency, µM (highest dose often 46.2 µM), for the others: at the highest dose activity change, negative = growth inhibition, most hits filed as inhibitors. 420,000 tested, 12% active; also: potency is read from the fitted curve at half-maximal effect; nearly all actives have a fitted effect of over 55% in size
#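 Chicken DT40 Tdp1-/- cells stably complemented with human TDP1 were seeded at 400 cells/well in medium containing 20 nM camptothecin, exposed to pin-transferred compounds, and grown at 37 °C for at least 48 hr. Viability was read as ATP luminescence.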
# IL1B secr inh: inflammasome signaling inhibition, IL-1 beta readout. THP-1 LPS/ATP IL-1B secretion, AlphaLISA, 16 h; stronger effect = lower value. activity change, % at 57.5 µM. 360,000 tested, 4.7% active. AID 743279; in the data active = activity change below about -50%; inconclusive = mostly about -30% to -49%
#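 Secreted IL-1B measured by AlphaLISA bead assay after 16 h compound exposure of THP-1 cells; compounds (final up to 57.5 uM) added 1 h before LPS (250 ng/mL) and ATP (1.25 mM) stimulation; lower signal means less secretion.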
# * marks the source's active call; other numbers are inactive results; ? = inconclusive; · = not tested or not shown; [ ] = remark or other dose. Unless noted, calls follow the shape of the dose curve; as a rule, active = well fitted curve in the direction sought with a large enough effect; inconclusive = small, poorly fitted or top-dose-only effect, or another doubt; inactive = no such curve, though single readings can be large; an effect the other way counts as inactive or inconclusive. % is scaled to controls: 0 for no effect and ±100 for the full control effect.
SMILES,ELG1 repair inh,RORg inh,Gal4-VP16 FLuc,DT40 TDP1 no CPT,DT40 TDP1 CPT,IL1B secr inh
Cc1cc(NC(=O)C2CCCCC2)nc2c1c(=O)oc1ccccc12,8%,-14%,0%,?,?,-3
COc1ccc(/C=C/C(=O)c2ccc(O)cc2)cc1,?,2.5µM*,7.1µM*,?,-3%,-80*
CN(Cc1ccccc1)C(=O)COc1cc(Cl)ccc1Cl,-7%,31%,18%,-4%,-18%,?
N=c1n(CC(=O)c2cccs2)c2ccccc2n1Cc1ccccc1,7.3µM*,-10%,-23%,16µM*,16µM*,-7
Cc1nc([N+](=O)[O-])cn1CC(O)c1ccc2c(c1)OCCO2 (stereo unspecified),·,·,·,3%,-8%,·
O=C1c2c(O)ccc([N+](=O)[O-])c2C(=O)c2c([N+](=O)[O-])ccc(O)c21,·,6.3µM*,11µM*,·,·,·
Cc1cccc(N(Cc2ccccc2)C(=O)CSC(C)C(=O)Nc2cc(C)on2)c1 (stereo unspecified),4%,·,·,18µM*,?,6
O=[N+]([O-])c1cccnc1Sc1ccc(F)cc1,·,·,·,-18%,-2%,-12
Cn1c(=O)c(-c2cccs2)nc2cnc(OCc3ccccc3)nc21,·,-2%,3%,7%,9%,·
Cc1nc(-c2ccccc2)sc1-c1ccc(SCC(=O)NCc2ccccc2)nn1,·,·,·,-22%,-3%,·
Cc1ccc(/C=N/NC(=O)c2cc(-c3ccc(C)o3)[nH]n2)cc1,?,-15%,-4%,15µM*,13µM*,6
Cc1cc(C)c2c(CN3CCN(c4ccccc4F)CC3)cc(=O)oc2c1,·,·,·,?,23µM*,14
COc1cccc(CNC(=O)c2ccc(-c3nc(CSc4ccccc4)c(C)o3)cc2)c1,·,·,·,?,-20%,·
CC1CN(CCCCOc2cccc(Oc3ccccc3)c2)CC(C)O1 (stereo unspecified),6%,-18%,-2%,?,?,-67*
COc1ccc(CNc2nc3c(c(=O)n(Cc4ccc(Cl)cc4)c(=O)n3C)n2C)cc1,?,?,-19%,23µM*,18µM*,?
COc1coc(/C=C/C(=O)O)cc1=O,13%,8%,-1%,-15%,-2%,-5
Cn1c(Cn2c3ccccc3c3ccccc32)n[nH]c1=S,-23%,3.5µM*,13µM*,?,-4%,4
CC(=O)c1cccc(NC(=O)C2C(c3ccccc3)C2(Cl)Cl)c1 (stereo unspecified),?,26%,-8%,-22%,-23%,-23
COc1ccccc1-n1c(-c2ccccc2)c[nH]c1=S,-7%,2.8µM*,?,16µM*,18µM*,41
N#Cc1c(N)nc2c(c1-c1cccnc1)CCCCC2,13µM*,25%,-5%,?,?,14
Cc1cc(NC(=O)CS(=O)(=O)c2cn(Cc3cccc(C(F)(F)F)c3)c3ccccc23)no1,·,·,·,21µM*,?,13
CCc1ccc(-c2[nH]c3c(c2-c2sc(C)c(C(=O)OC)c2O)c(=O)[nH]c(=O)n3C)cc1,·,·,·,5.8µM*,7.3µM*,·
O=C(Nc1ccccc1N1CCN(C(=O)c2ccccc2)CC1)c1ccc(Cl)cc1,-25%,33%,-11%,23µM*,?,?
O=C(Nc1ccc(N2CCCC2)cc1)c1cccc(Cl)c1Cl,28%,45%,5%,16µM*,?,-18
CCOC(=O)c1cnc2ccc(C)cc2c1Sc1ccccc1,?,-33%,-4%,26µM*,?,9
